In the library only some 1.6% were active in any assay of this set; here they are far more common.
CCHFV vOTU inh: blocks the CCHF virus ovarian tumor domain protease; CCHFV vOTU protease, Pep-AMC fluorescence; inhibition, % at 11.5 µM; 370,000 compounds, 0.55% hits; AID 651958; in the data active = inhibition above about 30%; also: 0% = vehicle wells with enzyme and 100% = no enzyme wells
PfHsp40 rescue: restores yeast growth despite PfHsp40 toxicity. growth rescue, % at 12.5 µM. AID 504582. 340,000 compounds, 0.68% hits. S. cerevisiae expressing PfHsp40, growth rescue, ATP luminescence; in the data active = growth rescue above about 28%, passing the limit was not always enough;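 also: yeast W303a lacking pdr1 and pdr3 grown in galactose medium; growth measured after three days at 30 °C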
BJeLR lethal: kills HRASV12-expressing BJeLR cells. BJeLR (HRASV12) viability, CellTiter-Glo ATP luminescence, 48 h. inhibition, % (test concentration not listed). 300,000 compounds, 0.17% hits. AID 1554; in the data active = inhibition above about 50%
RN4220 kill: S. aureus RN4220 growth inhibition | inhibition, % (no concentration beside the values) | AID 1259311 | OD600, 16 h | 330,000 compounds, 0.33% hits; in the data active = inhibition above about 85%;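 also: plate controls were untreated cells for no effect and reference antibiotic for full effect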
Sa ugtP lethal: compounds lethal to S. aureus RN4220 ugtP deletion mutant; OD600 growth, 16 h; growth inhibition, % (no concentration beside the values); 330,000 compounds, 0.54% hits; AID 1259309; in the data active = growth inhibition above about 68%;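 also: plate controls were untreated wells for no effect and antibiotic for full effect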
An asterisk follows results filed as active; · = no result shown.

SMILES	CCHFV vOTU inh	PfHsp40 rescue	BJeLR lethal	RN4220 kill	Sa ugtP lethal
CCn1cc(C(=O)O)c(=O)c2cc(F)c(N3CCN(C(=S)NC(=O)c4ccccc4Br)CC3)cc21	-13	0	10	98*	99*
Cc1ccc(S(=O)(=O)c2ccc([N+](=O)[O-])cn2)cc1	10	164*	23	23	23
COc1ccc(C(=O)c2coc(-c3ccccc3C(=O)O)c2C(=O)O)cc1	8	0	6	3	-1
CCOC(=O)c1c(C)sc2c1N(C(=O)CCl)c1cc(Cl)ccc1S2	2	0	0	64	93*
O=C(Nc1ccccc1C(=O)Nc1nnc(C(F)(F)F)s1)c1ccccc1Cl	12	-1	9	88*	90*
O=C(NN=Cc1ccc([N+](=O)[O-])s1)c1cncc(Br)c1	·	·	·	25	99*
O=C(NC(=S)Nc1ccccc1N1CCCCC1)c1ccccc1	4	-1	-13	-10	48
CC1Oc2cc3c(-c4c(O)cc(O)c5c(O)c6c(cc45)OC(C)C(C)C6=O)c(O)cc(O)c3c(O)c2C(=O)C1C (stereo not drawn)	·	77*	0	98*	98*
CCN1C(=O)C2C(c3ccc(SC4CCCCC4)c(OC)c3)N3CCC[C@@]3(C(=O)OC)C2C1=O (stereo partly drawn)	·	·	·	6	9
C(=Nc1nc2ccccc2n1Cc1ccccc1)c1cccs1	·	·	·	3	1
Cc1ccc(O)c(C(=O)CC(=O)c2ccc(Cl)cc2)c1	12	-2	-2	100*	101*
CCOc1cc(C=NNC(=O)c2cccc([N+](=O)[O-])c2)ccc1OS(=O)(=O)c1ccccc1	·	·	·	59	99*
O=[N+]([O-])c1c(NCCCO)cc(Sc2nc3ccccc3s2)c2nonc12	·	-1	-3	87*	101*
CC(O)C1CNC(=O)C(=O)N1CCc1cccc(F)c1 (stereo not drawn)	·	·	·	5	4
Cc1ccc(-c2csc(NC(CO)c3nc4ccccc4n3CCOCCO)n2)cc1 (stereo not drawn)	-7	34*	-8	3	5
O=C(O)c1cc(-c2ccc(-c3c(-c4ccc5c(c4)OCO5)noc3-c3ccsc3)cc2)nc2ccccc12	-5	2	-14	96*	94*
Cc1cc(C(=O)N/N=C/c2cc(Br)cc([N+](=O)[O-])c2O)c2ccccc2n1	6	184*	-7	·	·
CCCCN(CC)c1nc(-c2ccncc2)nc2ccccc12	5	1	-1	-9	-15
O=c1oc2cc(Oc3c([N+](=O)[O-])cc(C(F)(F)F)cc3[N+](=O)[O-])ccc2c2c1CCCC2	-19	0	5	44	94*
O=C(CC1SC(=NN=Cc2ccco2)NC1=O)Nc1cccc(Cl)c1Cl (stereo not drawn)	·	·	·	6	-1
O=C(CSc1ccc(Cl)cc1)NN=Cc1ccc([N+](=O)[O-])o1	·	·	·	46	100*
COc1cc(C=N/N=C2/NC(=O)C(Cc3ccc(F)cc3)S2)ccc1O (stereo not drawn)	·	·	·	3	14
CC#CCN1c2ccccc2[C@]23CC(C(=O)OC)N(C(=O)C4CCC4)C2=NC(C(=O)OC)=C(C(=O)OC)C13 (stereo partly drawn)	·	·	·	-5	7
COC(=O)c1cnn(-c2ccccc2)c1C=NNC(=S)Nc1ccc(Cl)cc1	·	·	·	-1	-5
CC(=O)Nc1ccc(SCCN2CCC(C)CCC2=O)cc1 (stereo not drawn)	·	·	·	10	3
SMILES	CCHFV vOTU inh	PfHsp40 rescue	BJeLR lethal	RN4220 kill	Sa ugtP lethal
O=[N+]([O-])c1ccc(/C=N/NC(=S)Nc2ccc(Cl)cc2Cl)s1	7	240*	4	·	·
CCC(C)C1NC(=O)c2cc([N+](=O)[O-])cc(F)c2OCCC(C(N)=O)NC(=O)C(CCCCN)NC1=O (stereo not drawn)	·	·	·	4	4
CC(Cn1nnc([N+](=O)[O-])n1)=NNC(=O)c1ccccc1O	·	·	·	8	4
Cc1ccc(S(=O)(=O)NCC2CCC(C(=O)NCc3ccc4c(c3)OCO4)CC2)cc1 (stereo not drawn)	-9	0	-2	2	3
CC(C)n1c(/C=C/[C@H](O)C[C@H](O)CC(=O)O)c(-c2ccc(F)cc2)c2ccccc21	·	0	·	0	0
O=C(NC=NOCc1cccc(C(F)(F)F)c1)N1OCC2COc3ccc4ccccc4c3C21 (stereo not drawn)	·	·	·	-2	-14
Cc1ccc(/C=C2/C(=O)ON=C2c2ccccc2)o1	-3	0	51*	-2	-4
COc1ccc(S(=O)(=O)N(C(=O)c2ccncc2)c2ccc(OC(=O)c3ccncc3)cc2)cc1	-3	515*	4	4	0
CCc1ccc(NC(=O)[C@H](Cc2c[nH]c3ccccc23)NC(=O)[C@@H]2Cc3ccccc3CN2)cc1	2	1	59*	2	-9
Nc1ncc(S(=O)(=O)c2ccc([N+](=O)[O-])cc2)s1	-8	0	·	98*	96*

Screens as filed in PubChem.
